MCF10A rereplic: DNA re-replication induction in MCF 10a cells; MCF 10A DNA re-replication, Hoechst nuclear intensity, 48 h; actives 2.9% (n = 350,000); Potency, µM (titrated, usually from 46.1 µM), for the others: at the highest dose activity, positive = re-replication, usual class: activators; AID 624296; also: % of control where 0% means no effect; nearly all actives have a fitted effect of over 50% in size
SW480 rerep: DNA re-replication induction in SW480 cells | SW480 DNA re-replication, Hoechst DNA content imaging, 48 h | Potency, µM (highest dose often 46.1 µM), for the others: top-dose re-replication activation, actives largely listed as activators | actives 1.8% (n = 340,000); also: % of control where 0% means no effect; nearly all actives have a fitted effect of over 55% in size
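SW480 cells exposed to compounds for 48 hr at 37 C, 5% CO2, then Hoechst-stained 40 min. Nuclear DNA content imaged by fluorescence scanning (405 nm excitation, 500-530 nm emission); re-replication scored as increased high-intensity nuclei.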
KB-V1 cytotox: KB-V1 MDR subline cytotoxicity; actives 3.4% (n = 400,000); Potency, µM (highest dose often 46.1 µM), hits mostly cytotoxic; AID 1347076; KB-V1 MDR cells viability, CellTiter-Glo, 72 h; also: % is scaled to controls: 0 for no effect and ±100 for the full control effect; nearly all actives have a fitted effect of over 60% in size
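Compound-treated KB-V1 multidrug-resistant cells, 72 h, 37 degrees C; viability by CellTiter-Glo. Fitted qHTS curves give the values.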
KB-3-1 tox: kills parental KB-3-1 adenocarcinoma cells; KB-3-1 viability, CellTiter-Glo ATP luminescence, 72 h; AID 1347075; Potency, µM (top dose mostly 46.1 µM), usual class: cytotoxic; actives 1.4% (n = 400,000); also: % is scaled to controls: 0 for no effect and ±100 for the full control effect; nearly all actives have a fitted effect of over 60% in size
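Cells are dispensed, compounds pinned in, plates held at 37 °C for 72 h, then CellTiter-Glo is added and luminescence read after 10 minutes. Cell line: parental KB-3-1 in phenol-red-free DMEM, 10% FBS.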
HT1080NT lethal: kills 2HG-producing HT-1080-NT fibrosarcoma cells; HT-1080-NT fibrosarcoma viability, CellTiter-Glo ATP luminescence, 48 h; actives 1.6% (n = 360,000); Potency, µM (titrated, usually from 46.1 µM), inactives show top-dose activity, negative = less viability, hits mostly cytotoxic;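 also: NT is the 2HG producing partner of a matched IDH1 knockdown line; 0% = DMSO-treated cells and -100% = media-only wells without cells; nearly all actives have a fitted effect of over 55% in size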
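750 cells/well, RPMI + 5% FBS; 2 h settle, compound pin-transfer, 48 h at 37 degrees C. CellTiter-Glo 10 min RT, luminescence. Normalized to DMSO and media-only wells.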
HT1080 IDH1KD tx: HT-1080 IDH1 knockdown cell toxicity (counter line); HT-1080 IDH1 knockdown viability, ATP luminescence, 48 h; Potency, µM (doses to about 46.1 µM), without a hit: at the highest dose activity, negative = toxicity, actives largely listed as cytotoxic; actives 2% (n = 360,000); AID 686971;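 also: 0% = DMSO wells and -100% = cell-free medium wells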
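After a 2 h attachment period, IDH1KD HT-1080 cells took pin-transferred compound for 48 h at 37 °C; ATP-based luminescence after 10 min room-temperature reagent incubation reported viability.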
* = called active by the depositor; i = inactive; ? = inconclusive; · = not tested or not shown. A selection: hits, their analogues and other compounds. The true share with any hit is near 8%. Calls follow the shape of the dose curve; as a rule, active = well fitted curve in the direction sought with a large enough effect; inconclusive = small, poorly fitted or top-dose-only effect, or another doubt; inactive = no such curve, though single readings can be large; an effect the other way counts as inactive or inconclusive. Potency is read from the fitted curve at half-maximal effect.

SMILES	MCF10A rereplic	SW480 rerep	KB-V1 cytotox	KB-3-1 tox	HT1080NT lethal	HT1080 IDH1KD tx
CCC(=O)NC(Nc1sc2c(c1C(=O)OC)CCC2)C(Cl)(Cl)Cl (configuration not stated)	?	-6%	23µM*	?	1%	1%
CCOC(=O)c1c(C)[nH]c(C(=O)OC(C(=O)N(C)C)c2ccccc2)c1C (configuration not stated)	·	·	i	?	·	·
Cc1cc(=O)oc2cc(OCC(=O)N3CCCC3)c(Cl)cc12	-1%	-13%	i	i	-3%	19%
Cc1noc(C)c1COc1ccccc1C(=O)N1CCN(c2cccc(Cl)c2)CC1	4%	?	?	?	23µM*	23µM*
Cn1nc(C(C)(C)C)cc1NC(=O)Nc1cc(Cl)cc(Cl)c1	?	?	i	i	16µM*	?
CC(C)OCc1ccc(C(=O)N2CCN(CC(=O)N3CCCC3)CC2)cc1	1%	-8%	i	i	7%	7%
CCOc1cc(Cl)c(NC(C)=O)cc1OCC	5%	4%	i	i	7%	8%
O=C(CSc1nc2c(oc3ccccc32)c(=O)n1Cc1ccco1)Nc1ccccc1	·	·	i	i	·	·
Cc1ccc(NS(=O)(=O)c2cc3c(cc2C)OCC(=O)N3)cc1C	·	·	?	i	·	·
COCCN(CC(=O)Nc1ccccc1C(F)(F)F)C(=O)/C=C/c1cc(Cl)c2c(c1)OCO2	-3%	-14%	i	i	-3%	-5%
N=c1c(C(=O)NCc2ccco2)cc2c(=O)n3ccccc3nc2n1Cc1ccc(Cl)cc1	2.3µM*	9.2µM*	?	?	-3%	-20%
[O-][n+]1ccc(C(O)c2ccccc2)cc1 (configuration not stated)	3%	?	i	i	5%	9%
COc1cccc(NC(=O)c2cccc(OC)c2OC)c1	8%	-12%	i	i	19%	8%
CC(C)(C)c1ccc(-n2ncc3c2CCCC3NC(=O)CCN2CCCC2=O)cc1 (configuration not stated)	-1%	-13%	i	i	?	18µM*
N#Cc1c(N)n(-c2ccccc2N)c2nc3ccccc3nc12	4%	?	i	i	-21%	-9%
CCN1CCCC1CNCc1cccc(OC)c1OCc1ccc(F)cc1 (configuration not stated)	15%	2%	12µM*	i	1%	-9%
Cc1ccc2nc3c(cc(C(=O)NCC4CCCO4)c(=N)n3CC3CCCO3)c(=O)n2c1 (configuration not stated)	2.9µM*	?	i	i	1%	-12%
O=C(Nc1ccc(F)cc1F)c1cc(-c2ccc(Cl)cc2)on1	·	·	i	i	·	·
COc1ccc(NS(=O)(=O)c2cc(NC(=O)c3cnc(C)cn3)ccc2N2CCCCC2)cc1	25%	5%	i	i	-9%	-13%
COc1ccc(S(=O)(=O)N2CCc3ccccc32)cc1C(=O)Nc1ccc(C(N)=O)cc1	23µM*	6%	i	?	?	?
COc1ccccc1C(=O)NCC(=O)N1CCN(C/C=C/c2ccccc2)CC1	10%	1%	8.2µM*	i	-3%	8%
CCn1c(SC/C=C/c2ccccc2)nnc1-c1cccs1	?	-4%	13µM*	i	-1%	0%
Cc1ccc(N(C)S(=O)(=O)c2cccc(C(=O)N(C)Cc3cnn(-c4ccccc4)c3)c2)cc1	21µM*	?	5.8µM*	i	-3%	?
Cc1cccc(-n2cnc3cc(C(=O)N4CCc5ccccc54)ccc32)c1	2%	3%	13µM*	i	9%	5%
CCC1=NN(C(=O)C(=O)Nc2ccc(OC)cc2)C(O)(C(F)(F)F)C1 (configuration not stated)	-5%	-1%	i	i	8.9µM*	5µM*
SMILES	MCF10A rereplic	SW480 rerep	KB-V1 cytotox	KB-3-1 tox	HT1080NT lethal	HT1080 IDH1KD tx
O=C(c1ccc([N+](=O)[O-])o1)N1CCc2ccccc2C1	2%	?	?	i	-2%	-22%
O=CNc1ccc2c3c(cccc13)-c1ccccc1-2	?	2.3µM*	?	i	-11%	-5%
COc1ccc(NC(=O)CSc2nc3nc(C)c(Cc4ccc(C)cc4)c(C)n3n2)cc1OC	·	·	i	i	·	·
[O-][N+]1=c2ccc(Nc3ccccc3)cc2=NC12CCCCC2	7.3µM*	7.3µM*	?	?	?	16µM*
CCCn1c(C(C)Nc2nc(-c3ccc(Cl)c([N+](=O)[O-])c3)cs2)nc2ccccc21 (configuration not stated)	?	-10%	?	?	?	-25%
C[C@@H]1CN([C@@H](C)CO)C(=O)c2cccc(NC(=O)Nc3ccc(F)cc3)c2O[C@@H]1CN(C)Cc1ccc(Oc2ccccc2)cc1	?	?	i	i	23µM*	?
COc1ccc(C)cc1NC(=O)CC1COc2ccccc2O1 (configuration not stated)	?	0%	i	i	-1%	12%
O=C(Cn1cc(S(=O)(=O)c2ccccc2)c(=O)c2cc3c(cc21)OCO3)Nc1ccccc1	·	·	i	i	·	·
O=C(CNc1ccc2ccccc2c1)N/N=C/C=C/c1cccc([N+](=O)[O-])c1	?	-3%	i	i	?	?
CCN1C=C(C(=O)OC)C(c2cccc(OC)c2OC)C(C(=O)OC)=C1	?	16µM*	?	i	0%	13%
NC(=O)N1CCN(CCCN2c3ccccc3Sc3cc(Cl)ccc32)CC1	·	·	i	i	?	?
S=C(c1cn(CCOc2ccccc2)c2ccccc12)N1CCCC1	26%	-6%	?	?	?	?
Cc1ccc(C)c(N2CCN(C(=O)C(CC(C)C)NS(=O)(=O)c3ccc4nc(C)sc4c3)CC2)c1 (configuration not stated)	·	·	?	i	·	·
O=Cc1cn[nH]c1-c1ccccc1	0%	-3%	i	i	6%	4%
CCOC(=O)C(CCc1ccccc1)NC(C)C(=O)N1Cc2ccccc2CC1C(=O)O (configuration not stated)	-2%	-12%	·	·	·	·
Cc1cc(C(=O)N/N=C2\CC(=O)c3ccccc32)c(C)n1-c1ccc(F)cc1	0%	16µM*	i	i	-17%	-14%
COc1ccc2nc(SCC(=O)N(C)C3CCCCC3)c(C#N)cc2c1	6%	?	15µM*	i	9%	-1%
CCOc1ccccc1CN1CCC(n2nccc2NC(=O)CCc2ccccc2)CC1	0%	15%	?	i	6%	29%
